# From PubChem BioAssay (Tox21)
# Inconclusive results are not listed. A call without a number means that no potency is given here. A number with no mark means an inactive call. Calls of active or inactive are those of the source. Unless noted, calls follow the shape of the dose curve; as a rule, active = well fitted curve in the direction sought with a large enough effect in the repeat runs; inconclusive = weak or mixed curves; inactive = no such curve, though single readings can be large; an effect the other way counts as inactive or inconclusive.
# What was measured:
# [1] = test system: thyroid hormone receptor (rat, GH3 cells); experiment: qHTS assay to identify small molecule agonists of the thyroid receptor (TR) signaling pathway (AID 743066; calls by dose curve); details: GH3.TRE-Luc cells, TR agonist luciferase, 24 h; series mostly up to 83.9 µM
# [2] = qHTS assay to identify small molecule antagonists of the estrogen receptor alpha (ER-alpha) signaling pathway - cell viability counter screen (AID 743074; calls by dose curve;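 also: HEK293 cells carrying ER-alpha-UAS-bla reporter stimulated with 17beta-estradiol; nearly all actives have a fitted effect of over 45% in size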; also: potency is read from the fitted curve at half-maximal effect); details: ERalpha-bla HEK293 viability, CellTiter-Glo luminescence, 18 h; series mostly up to 69.4 µM
# [3] = qHTS assay to identify small molecule antagonists of the estrogen receptor alpha (ER-alpha) signaling pathway using the BG1 cell line - cell viability counter screen (AID 743081); details: BG1Luc4E2 viability, CellTiter-Fluor, 22 h; series mostly up to 70.3 µM;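 also: compound given together with 17beta-estradiol as the ER stimulus; nearly all actives have a fitted effect of over 45% in size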; also: potency is read from the fitted curve at half-maximal effect
# Aromatase (Homo sapiens) = Aromatase (Homo sapiens) (UniProt P11511); experiment: qHTS assay to identify aromatase inhibitors (AID 743083); details: MCF-7 aro ERE, testosterone-driven ERE luciferase, 24 h; series mostly up to 70.3 µM; also: nearly all actives have a fitted effect of over 55% in size; also: potency is read from the fitted curve at half-maximal effect
# Chain of Aromatase (Homo sapiens) (P11511 whole entry, looked up): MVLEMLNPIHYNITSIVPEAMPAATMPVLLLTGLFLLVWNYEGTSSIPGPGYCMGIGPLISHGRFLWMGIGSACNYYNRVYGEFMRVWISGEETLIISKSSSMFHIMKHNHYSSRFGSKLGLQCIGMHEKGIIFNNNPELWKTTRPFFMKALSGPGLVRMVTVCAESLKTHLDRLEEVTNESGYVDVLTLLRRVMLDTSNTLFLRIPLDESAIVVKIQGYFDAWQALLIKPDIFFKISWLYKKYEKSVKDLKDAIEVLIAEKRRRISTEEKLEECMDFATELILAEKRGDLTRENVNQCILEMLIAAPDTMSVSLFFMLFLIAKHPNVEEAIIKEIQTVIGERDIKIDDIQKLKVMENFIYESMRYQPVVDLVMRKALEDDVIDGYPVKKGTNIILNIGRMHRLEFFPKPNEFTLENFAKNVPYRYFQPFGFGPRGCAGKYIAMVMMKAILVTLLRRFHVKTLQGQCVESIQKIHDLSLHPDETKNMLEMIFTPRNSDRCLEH
# [4] = qHTS assay to identify aromatase inhibitors - cell viability counter screen (AID 743084); details: MCF-7 aro ERE viability, CellTiter-Fluor, 24 h; series mostly up to 70.3 µM;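 also: cells stimulated with testosterone during compound exposure; nearly all actives have a fitted effect of over 55% in size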; also: potency is read from the fitted curve at half-maximal effect
# [5] = qHTS assay to identify small molecule that activate the aryl hydrocarbon receptor (AhR) signaling pathway - cell viability counter screen (AID 743086); details: HepG2-AhR-luc viability, CellTiter-Fluor, 24 h; series mostly up to 70.3 µM; also: nearly all actives have a fitted effect of over 45% in size; also: potency is read from the fitted curve at half-maximal effect;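 as to viability change, negative = cytotoxic: HepG2 liver cells carrying the AhR DRE luciferase reporter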
# How it was run: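 Cytotoxicity counter screen: CellTiter-Fluor signal (30 min, 37 C) in 4000 HepG2 cells/well carrying the DRE-luciferase reporter, following 24 h compound exposure at 37 C.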
# [6] = molecular target: Peroxisome proliferator-activated receptor gamma (Homo sapiens) (UniProt P37231); experiment: qHTS assay to identify small molecule agonists of the peroxisome proliferator-activated receptor gamma (PPARg) signaling pathway (AID 743094; active = well fitted activation curve with a large enough effect in the signal ratio in the repeat runs, not every such curve was filed as active; the % refers to the signal ratio); details: HEK293H PPARg-UAS-bla, beta-lactamase FRET ratio, 17 h; series mostly up to 57 µM
# Chain of Peroxisome proliferator-activated receptor gamma (Homo sapiens) (P37231 whole entry, looked up): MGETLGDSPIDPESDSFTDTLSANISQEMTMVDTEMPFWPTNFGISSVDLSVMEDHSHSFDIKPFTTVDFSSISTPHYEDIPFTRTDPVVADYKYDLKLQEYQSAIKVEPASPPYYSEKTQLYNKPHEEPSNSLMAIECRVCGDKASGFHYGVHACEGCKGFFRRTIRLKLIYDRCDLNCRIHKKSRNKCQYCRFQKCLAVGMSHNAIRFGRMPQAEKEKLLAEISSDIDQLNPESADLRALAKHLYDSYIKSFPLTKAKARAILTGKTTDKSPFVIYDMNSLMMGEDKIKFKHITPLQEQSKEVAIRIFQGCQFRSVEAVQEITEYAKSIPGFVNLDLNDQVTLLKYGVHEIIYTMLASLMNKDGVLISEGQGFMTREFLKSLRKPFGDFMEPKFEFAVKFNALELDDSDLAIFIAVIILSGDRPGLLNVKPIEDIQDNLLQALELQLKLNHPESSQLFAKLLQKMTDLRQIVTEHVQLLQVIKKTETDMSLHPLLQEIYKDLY
# How it was run: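 HEK293H PPARg-bla cells, 5 h settle at 37C/5% CO2; compound (DMSO) 17 h, 37C; B/G FRET substrate 1 h RT; fluorescence intensity read-out. qHTS format.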
# [7] = qHTS assay to identify small molecule antagonists of the peroxisome proliferator-activated receptor gamma (PPARg) signaling pathway - cell viability counter screen (AID 743194); details: PPARg-bla HEK293H viability, CellTiter-Glo luminescence, 17 h, co-treated with 50 nM rosiglitazone; series mostly up to 62.6 µM; also: nearly all actives have a fitted effect of over 55% in size; also: potency is read from the fitted curve at half-maximal effect
# How it was run: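 Viability was measured as CellTiter-Glo luminescence in GeneBLAzer PPARg UAS-bla HEK293H cells. These cells had been exposed 17 h at 37 C to compounds together with rosiglitazone at 50 nM final, with the beta-lactamase readout taken in the same wells.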
# [8] = qHTS assay for small molecule agonists of the antioxidant response element (ARE) signaling pathway - cell viability counter screen (AID 743203; calls by dose curve; also: nearly all actives have a fitted effect of over 55% in size; also: potency is read from the fitted curve at half-maximal effect); details: ARE-bla HepG2 viability, CellTiter-Glo luminescence, 16 h; series mostly up to 73.3 µM
# How it was run: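 Luminescence read-out (CellTiter-Glo, 30 min at room temperature) measured cell viability in the same wells as the ARE beta-lactamase reporter. HepG2 ARE-bla cells were treated with compounds for 16 hrs at 37C/5% CO2.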
# [9] = qHTS assay for small molecule activators of the heat shock response signaling pathway - cell viability counter screen (AID 743209); details: HSE-bla HeLa viability, CellTiter-Glo luminescence, 5 h; series mostly up to 62.6 µM; also: nearly all actives have a fitted effect of over 50% in size; also: potency is read from the fitted curve at half-maximal effect
# How it was run: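 HSE-bla HeLa; 1500 cells/well; overnight 37 C, 5% CO2; compound 5 h 37 C; LiveBLAzer B/G substrate 2.5 h RT; CellTiter-Glo 30 min RT; luminescence.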
# [10] = molecular target: Aryl hydrocarbon receptor (Homo sapiens) (UniProt P35869); experiment: qHTS assay to identify small molecule that activate the aryl hydrocarbon receptor (AhR) signaling pathway (AID 743085); details: HepG2 AhR-luc (HG2L7.5c1), luciferase, 24 h; series mostly up to 70.3 µM;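 also: HG2L7.5c1 human HepG2 liver cells with stably integrated DRE-driven firefly reporter; nearly all actives have a fitted effect of over 15% in size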
# Chain of Aryl hydrocarbon receptor (Homo sapiens) (P35869 whole entry, looked up): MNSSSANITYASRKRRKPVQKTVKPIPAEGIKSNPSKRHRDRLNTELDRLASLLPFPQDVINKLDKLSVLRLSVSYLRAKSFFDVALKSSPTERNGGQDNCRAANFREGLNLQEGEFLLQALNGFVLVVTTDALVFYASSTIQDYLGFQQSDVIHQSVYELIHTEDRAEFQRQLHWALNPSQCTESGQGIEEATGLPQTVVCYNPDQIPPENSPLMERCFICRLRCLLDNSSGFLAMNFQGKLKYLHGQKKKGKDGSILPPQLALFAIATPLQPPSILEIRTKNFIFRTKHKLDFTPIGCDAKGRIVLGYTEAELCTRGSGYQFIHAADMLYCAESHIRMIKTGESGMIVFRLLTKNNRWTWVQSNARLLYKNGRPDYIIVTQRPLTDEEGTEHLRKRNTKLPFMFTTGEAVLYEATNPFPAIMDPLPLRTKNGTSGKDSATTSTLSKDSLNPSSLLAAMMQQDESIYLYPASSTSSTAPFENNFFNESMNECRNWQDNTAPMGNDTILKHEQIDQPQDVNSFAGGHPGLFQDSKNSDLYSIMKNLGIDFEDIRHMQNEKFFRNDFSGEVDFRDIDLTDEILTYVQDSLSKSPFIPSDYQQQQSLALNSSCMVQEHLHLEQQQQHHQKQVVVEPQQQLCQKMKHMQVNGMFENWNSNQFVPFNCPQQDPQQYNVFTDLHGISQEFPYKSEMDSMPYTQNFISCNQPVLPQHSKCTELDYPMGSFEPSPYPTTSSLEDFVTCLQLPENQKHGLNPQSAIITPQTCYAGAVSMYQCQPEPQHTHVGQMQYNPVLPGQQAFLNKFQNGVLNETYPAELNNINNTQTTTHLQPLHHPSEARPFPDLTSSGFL
# How it was run: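 A multiplexed format paired cell viability (CellTiter-Fluor fluorescence) with AhR-dependent luciferase output (ONE-Glo luminescence) in the same wells of HepG2 DRE-luc cells after 24 h compound exposure at 37C.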
# [11] = qHTS assay for small molecule agonists of the antioxidant response element (ARE) signaling pathway (AID 743202; active = well fitted activation curve with a large enough effect in the signal ratio in the repeat runs, not every such curve was filed as active; the % refers to the signal ratio; also: potency is read from the fitted curve at half-maximal effect); details: HepG2 ARE-bla reporter, beta-lactamase FRET, 16 h; series mostly up to 73.3 µM
# How it was run: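 After 16 hours of compound treatment at 37 C, HepG2 cells with a stably integrated ARE-driven beta-lactamase reporter were loaded 2 hours at room temperature with LiveBLAzer B/G FRET substrate and fluorescence intensity measured.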
# [12] = qHTS assay to identify small molecule agonists of the peroxisome proliferator-activated receptor delta (PPARd) signaling pathway - cell viability counter screen (AID 743211); details: PPARd-bla HEK293H viability, CellTiter-Glo luminescence, 17 h; series mostly up to 62.6 µM; also: nearly all actives have a fitted effect of over 55% in size; also: potency is read from the fitted curve at half-maximal effect
# How it was run: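 Tox21 library compounds, delivered in DMSO, were incubated 17 h with PPARd-bla HEK293H cells; cytotoxicity was taken from CellTiter-Glo luminescence read 30 min after reagent addition.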
# [13] = molecular target: Peroxisome proliferator-activated receptor gamma (Homo sapiens) (UniProt P37231); experiment: qHTS assay to identify small molecule antagonists of the peroxisome proliferator-activated receptor gamma (PPARg) signaling pathway (AID 743191; calls by dose curve; also: nearly all actives have a fitted effect of over 30% in size; also: potency is read from the fitted curve at half-maximal effect); details: HEK293H PPARg-UAS-bla, beta-lactamase ratio, antagonist, 17 h; series mostly up to 62.6 µM
# How it was run: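 Beta-lactamase reporter under UAS control in HEK293H PPARg-bla cells; compound treatment 17 h at 37C. Read-out: fluorescence intensity after 1 h room-temperature incubation with LiveBLAzer B/G FRET substrate.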
# [14] = molecular target: Estrogen receptor (Homo sapiens) (UniProt P03372); experiment: qHTS assay to identify small molecule agonists of the estrogen receptor alpha (ER-alpha) signaling pathway (AID 743075; calls by dose curve;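 also: HEK293 GripTite cells with ER-alpha and UAS-driven beta-lactamase reporter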); details: HEK293 ER-alpha-UAS-bla, beta-lactamase FRET ratio, 18 h; series mostly up to 70.1 µM
# Chain of Estrogen receptor (Homo sapiens) (P03372 whole entry, looked up): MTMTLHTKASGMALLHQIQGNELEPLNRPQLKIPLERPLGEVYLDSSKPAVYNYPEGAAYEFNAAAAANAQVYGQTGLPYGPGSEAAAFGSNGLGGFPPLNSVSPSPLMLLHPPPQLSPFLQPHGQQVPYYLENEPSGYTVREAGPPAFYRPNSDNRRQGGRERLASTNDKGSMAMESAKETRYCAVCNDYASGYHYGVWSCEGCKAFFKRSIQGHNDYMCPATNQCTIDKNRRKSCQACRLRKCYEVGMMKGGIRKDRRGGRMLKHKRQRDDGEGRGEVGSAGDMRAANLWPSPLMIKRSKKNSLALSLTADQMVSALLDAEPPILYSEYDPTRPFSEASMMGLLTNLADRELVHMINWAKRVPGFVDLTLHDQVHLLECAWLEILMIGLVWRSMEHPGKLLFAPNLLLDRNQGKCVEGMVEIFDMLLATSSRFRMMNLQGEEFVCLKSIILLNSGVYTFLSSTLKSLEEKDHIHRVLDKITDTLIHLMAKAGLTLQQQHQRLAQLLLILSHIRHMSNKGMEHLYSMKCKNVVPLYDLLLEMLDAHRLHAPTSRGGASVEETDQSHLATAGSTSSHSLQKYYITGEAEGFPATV
# [15] = molecular target: Estrogen receptor (Homo sapiens) (UniProt P03372); experiment: qHTS assay to identify small molecule agonists of the estrogen receptor alpha (ER-alpha) signaling pathway using the BG1 cell line (AID 743079); details: BG1Luc4E2 cells, ERE-luciferase agonist, 22 h; activation: at 70.3 µM (top of the series); also: nearly all actives have a fitted effect of over 20% in size
# [16] = qHTS assay to identify small molecule antagonists of the estrogen receptor alpha (ER-alpha) signaling pathway using the BG1 cell line (AID 743080; calls by dose curve;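 also: BG1 cells stimulated with 17beta-estradiol alongside compound; nearly all actives have a fitted effect of over 25% in size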); details: BG1Luc4E2 ERE-luciferase antagonist mode, luminescence; activity change, negative = inhibition: at 70.3 µM (top of the series)
# How it was run: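 Readout is ONE-Glo luminescence, taken 30 min at room temperature after reagent addition, preceded by a CellTiter-Fluor viability read; BG1-Luc-4E2 cells had received compound and 17beta-estradiol for 21.5 h at 37 C.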
# [17] = qHTS assay for small molecule activators of the heat shock response signaling pathway (AID 743210; active = well fitted activation curve with a large enough effect in the signal ratio in the repeat runs, with a control signal flat, not every such curve was filed as active; the % refers to the signal ratio; also: potency is read from the fitted curve at half-maximal effect); details: HeLa HSE-bla reporter, beta-lactamase ratio, 5 h; series mostly up to 62.6 µM
# How it was run: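 Compound exposure lasted 5 h at 37 C in HeLa cells carrying a heat-shock-element-driven beta-lactamase reporter. Read-out: fluorescence intensity after 2.5 h room-temperature loading with LiveBLAzer B/G FRET substrate.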
# [18] = molecular target: Peroxisome proliferator-activated receptor delta (Homo sapiens) (UniProt Q03181); experiment: qHTS assay to identify small molecule agonists of the peroxisome proliferator-activated receptor delta (PPARd) signaling pathway (AID 743212; calls by dose curve;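 also: HEK293H cells with PPARd UAS beta-lactamase reporter GeneBLAzer system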); details: HEK293H PPARd-UAS-bla, beta-lactamase FRET ratio, 17 h; series mostly up to 62.6 µM
# Chain of Peroxisome proliferator-activated receptor delta (Homo sapiens) (Q03181 whole entry, looked up): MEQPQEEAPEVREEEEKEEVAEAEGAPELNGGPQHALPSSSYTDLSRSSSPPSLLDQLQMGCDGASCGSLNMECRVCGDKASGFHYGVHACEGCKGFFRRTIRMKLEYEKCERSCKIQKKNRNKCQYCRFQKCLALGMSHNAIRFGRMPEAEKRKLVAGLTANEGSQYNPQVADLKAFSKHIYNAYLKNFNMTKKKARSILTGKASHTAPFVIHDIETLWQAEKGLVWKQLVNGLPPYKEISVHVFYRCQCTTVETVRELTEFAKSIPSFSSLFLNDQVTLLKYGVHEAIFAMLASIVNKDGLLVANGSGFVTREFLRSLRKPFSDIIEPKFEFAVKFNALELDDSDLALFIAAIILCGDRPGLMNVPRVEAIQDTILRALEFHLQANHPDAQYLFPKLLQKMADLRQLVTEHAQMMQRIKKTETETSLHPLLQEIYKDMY
# How it was run: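 Beta-lactamase reporter readout: a ratiometric FRET signal from the LiveBLAzer substrate after 2 h at room temperature. Compound exposure at 37 °C in PPARδ-bla HEK293H cells driven by an upstream activator sequence.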
compound,measurement,setting,value
C=CC(=C)CCC=C(C)C,Potency,[1],inactive
same,Potency,[2],inactive
same,Potency,[3],inactive
same,Potency,Aromatase (Homo sapiens),inactive
same,Potency,[4],inactive
same,Potency,[5],inactive
same,Potency,[6],inactive
same,Potency,[7],inactive
same,Potency,[8],inactive
same,Potency,[9],inactive
C=CC(=O)OCCC#N,Potency,[1],inactive
same,Potency,[2],inactive
same,Potency,[3],inactive
same,Potency,[10],inactive
same,Potency,[5],inactive
same,Potency,[11],34.6 µM (active)
same,Potency,[8],inactive
same,Potency,[12],inactive
O=C1c2c(O)ccc([N+](=O)[O-])c2C(=O)c2c([N+](=O)[O-])ccc(O)c21,Potency,[1],inactive
same,Potency,[2],38.5 µM (active)
same,Potency,[3],30.4 µM (active)
same,Potency,Aromatase (Homo sapiens),6.06 µM (active)
same,Potency,[4],9.6 µM (active)
same,Potency,[10],inactive
same,Potency,[5],19.2 µM (active)
same,Potency,[13],6.85 µM (active)
same,Potency,[7],8.63 µM (active)
same,Potency,[8],3.82 µM (active)
same,Potency,[9],10.9 µM (active)
same,Potency,[12],12.2 µM (active)
Cc1ccc2ccc3cccc4ccc1c2c34,Potency,[1],inactive
same,Potency,[14],inactive
same,Potency,[15],inactive
same,Potency,[16],inactive
same,Potency,[3],inactive
same,Potency,Aromatase (Homo sapiens),inactive
same,Potency,[4],inactive
same,Potency,[10],inactive
same,Potency,[5],inactive
same,Potency,[6],inactive
same,Potency,[13],inactive
same,Potency,[7],inactive
same,Potency,[11],inactive
same,Potency,[8],inactive
same,Potency,[17],inactive
same,outcome,[18],inactive
COC(=O)[C@]1(C)CCC[C@@]2(C)[C@H]1CC=C1C=C(C(C)C)CC[C@@H]12,Potency,[1],inactive
same,Potency,[2],inactive
same,Potency,[3],inactive
same,Potency,[5],inactive
same,Potency,[7],54.9 µM (active)
same,Potency,[11],61.1 µM (active)
same,Potency,[8],inactive
C=CCCCCCCC=C,Potency,[1],inactive
same,Potency,[2],inactive
same,Potency,[3],inactive
same,Potency,Aromatase (Homo sapiens),inactive
same,Potency,[4],inactive
same,Potency,[10],inactive
same,Potency,[5],inactive
same,Potency,[7],inactive
same,Potency,[8],inactive
Oc1ccc(-c2ccc(O)cc2)cc1,Potency,[1],inactive
same,Potency,[3],inactive
same,Potency,Aromatase (Homo sapiens),inactive
same,Potency,[4],inactive
same,Potency,[10],inactive
same,Potency,[5],inactive
same,Potency,[7],inactive
same,Potency,[9],inactive
same,Potency,[17],inactive
same,Potency,[12],inactive
CCNc1nc(NC(C)CC)nc(OC)n1 (stereo not drawn),Potency,[1],inactive
same,Potency,[2],inactive
same,Potency,[3],inactive
same,Potency,Aromatase (Homo sapiens),inactive
same,Potency,[4],inactive
same,Potency,[5],inactive
same,Potency,[6],inactive
same,Potency,[13],inactive
same,Potency,[7],inactive
same,Potency,[8],inactive
same,Potency,[12],inactive
same,outcome,[18],inactive
N[C@@H](CSSC[C@H](N)C(=O)O)C(=O)O,Potency,[1],inactive
same,Potency,[2],inactive
same,Potency,[3],inactive
same,Potency,Aromatase (Homo sapiens),inactive
same,Potency,[4],inactive
same,Potency,[10],inactive
same,Potency,[5],inactive
same,Potency,[6],inactive
same,"ratio activity, negative = inhibition",[13],3.31% [at 0.55 µM]
same,"activity change, negative = cytotoxicity",[7],9.18% [at 0.55 µM]
same,activation,[11],9.27% [at 0.756 µM]
same,"viability change, negative = cytotoxic",[8],-0.389% [at 0.756 µM]
same,activation,[18],-7.58% [at 0.55 µM]
c1cc2c3c(c1)ccc1cccc(c13)C2,Potency,[1],inactive
same,Potency,[2],inactive
same,Potency,[3],inactive
same,Potency,Aromatase (Homo sapiens),inactive
same,Potency,[4],inactive
same,Potency,[10],inactive
same,Potency,[5],inactive
same,Potency,[12],56.1 µM (active)
same,outcome,[18],inactive
Clc1ccc(C(c2ccccc2Cl)C(Cl)Cl)cc1 (stereo not drawn),Potency,[1],inactive
same,Potency,[2],inactive
same,Potency,[3],inactive
same,Potency,Aromatase (Homo sapiens),inactive
same,Potency,[4],inactive
same,Potency,[10],inactive
same,Potency,[5],inactive
same,Potency,[6],inactive
same,Potency,[13],inactive
same,Potency,[7],54.9 µM (active)
same,Potency,[8],inactive
same,Potency,[9],inactive
same,Potency,[12],49 µM (active)
same,outcome,[18],inactive
O=C1OC(OC(=O)c2cccnc2Nc2cccc(C(F)(F)F)c2)c2ccccc21 (stereo not drawn),Potency,[1],inactive
same,Potency,[2],inactive
same,Potency,[3],inactive
same,Potency,Aromatase (Homo sapiens),inactive
same,Potency,[4],inactive
same,Potency,[10],inactive
same,Potency,[5],inactive
same,Potency,[6],inactive
same,Potency,[13],11.9 µM (active)
same,Potency,[7],inactive
same,Potency,[8],inactive
same,Potency,[12],inactive
CN(C)CCCN1c2ccccc2CCc2ccccc21,Potency,[1],inactive
same,Potency,[2],inactive
same,Potency,[3],inactive
same,Potency,Aromatase (Homo sapiens),inactive
same,Potency,[4],inactive
same,Potency,[10],inactive
same,Potency,[7],inactive
same,Potency,[12],30.9 µM (active)
Cc1occc1SSc1ccoc1C,Potency,[1],inactive
same,Potency,[2],inactive
same,Potency,[3],inactive
same,Potency,Aromatase (Homo sapiens),30.6 µM (active)
same,Potency,[4],43.3 µM (active)
same,Potency,[10],inactive
same,Potency,[5],inactive
same,Potency,[6],inactive
same,Potency,[13],inactive
same,Potency,[7],inactive
same,Potency,[8],inactive
same,Potency,[17],23.6 µM (active)
same,outcome,[18],inactive
